Test [1] deals with Sphingosine kinase 1 (Homo sapiens) (UniProt Q9NYA1). The note with it: at 1 µM.
Test [2] deals with T1, Sphingosine kinase 2 (Homo sapiens) (UniProt Q9NRA0).
T1 sequence (whole entry): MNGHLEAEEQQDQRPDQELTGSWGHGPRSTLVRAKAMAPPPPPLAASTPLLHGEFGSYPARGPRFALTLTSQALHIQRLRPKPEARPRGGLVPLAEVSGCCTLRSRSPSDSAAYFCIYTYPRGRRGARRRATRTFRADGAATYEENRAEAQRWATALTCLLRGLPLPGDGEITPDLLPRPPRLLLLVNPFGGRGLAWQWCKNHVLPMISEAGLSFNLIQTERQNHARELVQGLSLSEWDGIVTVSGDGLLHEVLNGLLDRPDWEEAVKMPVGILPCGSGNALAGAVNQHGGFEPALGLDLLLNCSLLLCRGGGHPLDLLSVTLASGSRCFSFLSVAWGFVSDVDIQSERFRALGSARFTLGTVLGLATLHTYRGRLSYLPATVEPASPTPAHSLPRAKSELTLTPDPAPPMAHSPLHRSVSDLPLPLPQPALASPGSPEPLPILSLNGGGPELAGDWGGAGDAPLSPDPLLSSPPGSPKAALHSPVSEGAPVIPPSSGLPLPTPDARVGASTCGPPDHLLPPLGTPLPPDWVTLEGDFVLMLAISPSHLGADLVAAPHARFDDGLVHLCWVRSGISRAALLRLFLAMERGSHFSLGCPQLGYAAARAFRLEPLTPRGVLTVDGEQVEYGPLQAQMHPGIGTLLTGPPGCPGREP
To be noted: at 0.1 µM.

Test [3] addresses T1, Sphingosine kinase 2 (Homo sapiens). The note with it: at 1 µM.
In test [4] the target is Casein kinase II subunit alpha (Homo sapiens) (UniProt P68400). To be noted: at 0.1 µM.
Chain of Casein kinase II subunit alpha (Homo sapiens) (P68400 whole entry, looked up): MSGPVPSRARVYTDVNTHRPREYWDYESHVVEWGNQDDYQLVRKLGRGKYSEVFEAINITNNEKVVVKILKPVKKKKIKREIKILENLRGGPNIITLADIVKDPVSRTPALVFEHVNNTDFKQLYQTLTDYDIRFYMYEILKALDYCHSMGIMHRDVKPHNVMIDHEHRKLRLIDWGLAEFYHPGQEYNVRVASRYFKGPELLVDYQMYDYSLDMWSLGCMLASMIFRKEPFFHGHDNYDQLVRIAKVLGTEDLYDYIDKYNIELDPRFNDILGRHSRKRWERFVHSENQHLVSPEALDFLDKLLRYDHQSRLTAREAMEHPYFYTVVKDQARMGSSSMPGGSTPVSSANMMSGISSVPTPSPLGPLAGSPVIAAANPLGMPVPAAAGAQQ
Test [5] shares this target. To be noted: at 1 µM.
The target in test [6] is T2, Inhibitor of nuclear factor kappa-B kinase subunit alpha (Homo sapiens) (UniProt O15111).
T2 sequence (whole entry): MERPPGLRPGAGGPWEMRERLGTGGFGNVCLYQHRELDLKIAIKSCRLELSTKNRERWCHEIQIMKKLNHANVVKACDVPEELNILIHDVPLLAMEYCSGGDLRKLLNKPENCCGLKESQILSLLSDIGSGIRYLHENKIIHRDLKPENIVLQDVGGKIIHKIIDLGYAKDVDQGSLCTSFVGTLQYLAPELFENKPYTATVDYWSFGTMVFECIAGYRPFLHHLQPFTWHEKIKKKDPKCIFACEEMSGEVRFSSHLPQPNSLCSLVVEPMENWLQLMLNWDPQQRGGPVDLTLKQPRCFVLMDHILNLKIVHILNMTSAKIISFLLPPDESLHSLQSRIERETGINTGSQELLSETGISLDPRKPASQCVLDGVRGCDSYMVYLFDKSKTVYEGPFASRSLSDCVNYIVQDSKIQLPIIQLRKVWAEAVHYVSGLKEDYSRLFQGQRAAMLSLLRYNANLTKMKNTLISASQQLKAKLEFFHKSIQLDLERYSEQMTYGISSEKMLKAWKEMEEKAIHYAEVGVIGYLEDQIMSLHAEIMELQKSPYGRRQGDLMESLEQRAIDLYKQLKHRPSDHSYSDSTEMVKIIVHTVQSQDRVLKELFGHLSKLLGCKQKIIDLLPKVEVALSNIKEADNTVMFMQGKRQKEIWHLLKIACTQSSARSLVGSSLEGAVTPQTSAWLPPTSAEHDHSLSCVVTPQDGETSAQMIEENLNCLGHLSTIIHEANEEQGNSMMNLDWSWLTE
The note with it: at 0.1 µM.

Test [7] has as its target T2, Inhibitor of nuclear factor kappa-B kinase subunit alpha (Homo sapiens). To be noted: at 1 µM.
The target of test [8] is T3, Inhibitor of nuclear factor kappa-B kinase subunit beta (Homo sapiens) (UniProt O14920).
T3 sequence (whole entry): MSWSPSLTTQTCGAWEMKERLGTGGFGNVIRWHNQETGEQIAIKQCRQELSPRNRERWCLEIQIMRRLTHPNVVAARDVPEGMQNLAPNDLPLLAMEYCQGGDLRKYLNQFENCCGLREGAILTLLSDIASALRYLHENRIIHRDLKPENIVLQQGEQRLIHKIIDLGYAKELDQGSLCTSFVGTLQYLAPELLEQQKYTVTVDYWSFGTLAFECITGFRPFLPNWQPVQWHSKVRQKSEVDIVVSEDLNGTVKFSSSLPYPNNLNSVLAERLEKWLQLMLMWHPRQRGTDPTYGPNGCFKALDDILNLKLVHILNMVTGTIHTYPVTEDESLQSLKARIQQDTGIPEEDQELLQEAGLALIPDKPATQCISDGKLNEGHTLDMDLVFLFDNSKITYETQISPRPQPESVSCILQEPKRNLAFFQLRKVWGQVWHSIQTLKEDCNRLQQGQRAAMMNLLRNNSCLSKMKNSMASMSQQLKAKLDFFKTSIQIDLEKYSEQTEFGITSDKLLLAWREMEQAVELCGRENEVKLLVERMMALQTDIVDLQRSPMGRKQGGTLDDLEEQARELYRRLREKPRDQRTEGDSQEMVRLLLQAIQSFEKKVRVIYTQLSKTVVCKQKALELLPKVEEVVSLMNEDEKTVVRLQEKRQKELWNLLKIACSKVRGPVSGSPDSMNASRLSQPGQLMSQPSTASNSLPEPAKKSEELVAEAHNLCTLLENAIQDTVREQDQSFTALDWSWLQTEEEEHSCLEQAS
To be noted: at 0.1 µM.

The target of test [9] is T3, Inhibitor of nuclear factor kappa-B kinase subunit beta (Homo sapiens). The note with it: at 1 µM.
Test [10] concerns the target T4, Inhibitor of nuclear factor kappa-B kinase subunit epsilon (Homo sapiens) (UniProt Q14164).
T4 sequence (whole entry): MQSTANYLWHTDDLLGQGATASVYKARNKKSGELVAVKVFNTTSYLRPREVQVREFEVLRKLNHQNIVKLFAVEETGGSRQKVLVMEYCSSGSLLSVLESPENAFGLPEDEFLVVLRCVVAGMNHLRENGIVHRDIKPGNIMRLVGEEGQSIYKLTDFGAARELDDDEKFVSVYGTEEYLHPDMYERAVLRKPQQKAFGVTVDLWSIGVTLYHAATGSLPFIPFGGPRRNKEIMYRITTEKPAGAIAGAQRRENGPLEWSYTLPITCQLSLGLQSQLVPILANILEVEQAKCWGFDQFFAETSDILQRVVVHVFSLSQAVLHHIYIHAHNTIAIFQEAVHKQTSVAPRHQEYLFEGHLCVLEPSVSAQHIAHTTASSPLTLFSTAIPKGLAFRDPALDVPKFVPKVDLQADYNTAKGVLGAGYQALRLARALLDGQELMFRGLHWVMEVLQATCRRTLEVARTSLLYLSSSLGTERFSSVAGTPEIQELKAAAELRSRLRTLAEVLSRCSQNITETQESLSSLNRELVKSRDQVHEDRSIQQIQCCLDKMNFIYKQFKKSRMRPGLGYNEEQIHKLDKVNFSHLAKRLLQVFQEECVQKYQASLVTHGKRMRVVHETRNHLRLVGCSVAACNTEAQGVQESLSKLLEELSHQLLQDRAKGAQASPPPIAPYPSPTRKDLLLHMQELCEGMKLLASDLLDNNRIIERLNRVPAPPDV
The note with it: at 0.1 µM.

Test [11] deals with T4, Inhibitor of nuclear factor kappa-B kinase subunit epsilon (Homo sapiens). The note with it: at 1 µM.
Test [12] addresses T5, Serine/threonine-protein kinase Nek1 (Homo sapiens) (UniProt Q96PY6).
T5 sequence (whole entry): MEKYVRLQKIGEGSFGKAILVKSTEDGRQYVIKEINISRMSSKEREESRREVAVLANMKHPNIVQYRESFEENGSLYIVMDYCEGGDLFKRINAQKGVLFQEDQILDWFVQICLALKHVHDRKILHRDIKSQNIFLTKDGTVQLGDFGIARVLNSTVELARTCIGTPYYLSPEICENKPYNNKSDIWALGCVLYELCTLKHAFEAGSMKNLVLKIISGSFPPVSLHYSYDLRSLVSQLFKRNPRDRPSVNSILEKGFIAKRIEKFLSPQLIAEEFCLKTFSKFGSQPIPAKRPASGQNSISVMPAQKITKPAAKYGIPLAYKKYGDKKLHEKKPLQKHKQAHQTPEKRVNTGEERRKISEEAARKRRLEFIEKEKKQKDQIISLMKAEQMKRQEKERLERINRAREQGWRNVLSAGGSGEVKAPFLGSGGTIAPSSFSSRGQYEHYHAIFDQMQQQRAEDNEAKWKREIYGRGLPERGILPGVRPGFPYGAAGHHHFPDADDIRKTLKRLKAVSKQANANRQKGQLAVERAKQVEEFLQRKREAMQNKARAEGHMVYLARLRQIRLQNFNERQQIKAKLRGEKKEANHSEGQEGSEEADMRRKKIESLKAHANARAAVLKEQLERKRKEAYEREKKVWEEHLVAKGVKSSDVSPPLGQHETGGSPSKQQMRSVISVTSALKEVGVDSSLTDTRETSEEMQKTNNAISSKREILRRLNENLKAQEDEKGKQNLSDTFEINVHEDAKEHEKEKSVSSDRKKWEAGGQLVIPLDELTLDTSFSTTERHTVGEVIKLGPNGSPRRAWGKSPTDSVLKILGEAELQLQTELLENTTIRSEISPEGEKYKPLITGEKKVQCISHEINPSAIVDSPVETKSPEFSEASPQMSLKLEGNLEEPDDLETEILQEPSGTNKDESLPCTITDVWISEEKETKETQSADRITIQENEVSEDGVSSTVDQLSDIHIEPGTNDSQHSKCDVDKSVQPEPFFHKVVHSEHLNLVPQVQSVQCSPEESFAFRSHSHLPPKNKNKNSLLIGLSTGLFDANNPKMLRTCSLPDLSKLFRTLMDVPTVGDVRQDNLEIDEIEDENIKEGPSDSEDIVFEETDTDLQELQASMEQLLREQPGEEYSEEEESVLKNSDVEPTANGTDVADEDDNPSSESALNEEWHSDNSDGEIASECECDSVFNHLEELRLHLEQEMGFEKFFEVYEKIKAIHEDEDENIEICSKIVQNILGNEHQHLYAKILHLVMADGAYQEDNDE
The note with it: at 0.1 µM.

In test [13] the target is T5, Serine/threonine-protein kinase Nek1 (Homo sapiens). To be noted: at 1 µM.
The target of test [14] is T6, Serine/threonine-protein kinase Nek2 (Homo sapiens) (UniProt P51955).
T6 sequence (whole entry): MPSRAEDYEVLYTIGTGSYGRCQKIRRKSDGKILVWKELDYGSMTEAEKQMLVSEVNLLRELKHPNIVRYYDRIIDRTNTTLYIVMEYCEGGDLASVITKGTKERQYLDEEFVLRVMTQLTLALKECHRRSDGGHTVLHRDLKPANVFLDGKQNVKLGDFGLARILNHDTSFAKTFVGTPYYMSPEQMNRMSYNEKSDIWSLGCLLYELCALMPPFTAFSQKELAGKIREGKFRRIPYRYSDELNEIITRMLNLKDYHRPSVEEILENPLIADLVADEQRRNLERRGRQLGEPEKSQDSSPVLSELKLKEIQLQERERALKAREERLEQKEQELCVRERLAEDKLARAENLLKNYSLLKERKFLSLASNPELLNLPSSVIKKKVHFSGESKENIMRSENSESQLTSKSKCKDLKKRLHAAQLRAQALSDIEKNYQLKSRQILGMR
To be noted: at 0.1 µM.

Test [15] concerns the target T6, Serine/threonine-protein kinase Nek2 (Homo sapiens). To be noted: at 1 µM.
For test [16], the target named is Serine/threonine-protein kinase Nek6 (Homo sapiens) (UniProt Q9HC98). To be noted: at 0.1 µM.
Chain of Serine/threonine-protein kinase Nek6 (Homo sapiens) (Q9HC98 whole entry): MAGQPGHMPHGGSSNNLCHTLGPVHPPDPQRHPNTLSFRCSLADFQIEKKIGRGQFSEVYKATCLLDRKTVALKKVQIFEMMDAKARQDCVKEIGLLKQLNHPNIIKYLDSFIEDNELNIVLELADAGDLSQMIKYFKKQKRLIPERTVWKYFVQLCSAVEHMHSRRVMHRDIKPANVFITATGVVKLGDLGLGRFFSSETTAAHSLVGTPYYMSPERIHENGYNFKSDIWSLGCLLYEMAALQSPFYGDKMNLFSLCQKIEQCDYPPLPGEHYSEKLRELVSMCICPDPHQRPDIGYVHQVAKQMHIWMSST
For test [17] the target is unchanged. The note with it: at 1 µM.
For test [18], the target named is Serine/threonine-protein kinase Nek7 (Homo sapiens) (UniProt Q8TDX7). The note with it: at 0.1 µM.
Chain of Serine/threonine-protein kinase Nek7 (Homo sapiens) (Q8TDX7 whole entry, looked up): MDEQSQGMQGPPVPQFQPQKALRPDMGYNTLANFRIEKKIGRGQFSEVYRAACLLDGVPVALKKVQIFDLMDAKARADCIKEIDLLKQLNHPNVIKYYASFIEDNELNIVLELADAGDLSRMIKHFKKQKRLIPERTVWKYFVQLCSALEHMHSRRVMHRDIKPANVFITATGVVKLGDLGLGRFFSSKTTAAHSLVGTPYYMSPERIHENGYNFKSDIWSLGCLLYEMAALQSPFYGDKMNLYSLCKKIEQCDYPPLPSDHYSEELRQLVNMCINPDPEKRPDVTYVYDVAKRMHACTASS
Test [19] shares this target. To be noted: at 1 µM.
The target of test [20] is T7, Serine/threonine-protein kinase Nek9 (Homo sapiens) (UniProt Q8TD19).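 Note: reported value is the mean percent inhibition of NEK9.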
T7 sequence (whole entry): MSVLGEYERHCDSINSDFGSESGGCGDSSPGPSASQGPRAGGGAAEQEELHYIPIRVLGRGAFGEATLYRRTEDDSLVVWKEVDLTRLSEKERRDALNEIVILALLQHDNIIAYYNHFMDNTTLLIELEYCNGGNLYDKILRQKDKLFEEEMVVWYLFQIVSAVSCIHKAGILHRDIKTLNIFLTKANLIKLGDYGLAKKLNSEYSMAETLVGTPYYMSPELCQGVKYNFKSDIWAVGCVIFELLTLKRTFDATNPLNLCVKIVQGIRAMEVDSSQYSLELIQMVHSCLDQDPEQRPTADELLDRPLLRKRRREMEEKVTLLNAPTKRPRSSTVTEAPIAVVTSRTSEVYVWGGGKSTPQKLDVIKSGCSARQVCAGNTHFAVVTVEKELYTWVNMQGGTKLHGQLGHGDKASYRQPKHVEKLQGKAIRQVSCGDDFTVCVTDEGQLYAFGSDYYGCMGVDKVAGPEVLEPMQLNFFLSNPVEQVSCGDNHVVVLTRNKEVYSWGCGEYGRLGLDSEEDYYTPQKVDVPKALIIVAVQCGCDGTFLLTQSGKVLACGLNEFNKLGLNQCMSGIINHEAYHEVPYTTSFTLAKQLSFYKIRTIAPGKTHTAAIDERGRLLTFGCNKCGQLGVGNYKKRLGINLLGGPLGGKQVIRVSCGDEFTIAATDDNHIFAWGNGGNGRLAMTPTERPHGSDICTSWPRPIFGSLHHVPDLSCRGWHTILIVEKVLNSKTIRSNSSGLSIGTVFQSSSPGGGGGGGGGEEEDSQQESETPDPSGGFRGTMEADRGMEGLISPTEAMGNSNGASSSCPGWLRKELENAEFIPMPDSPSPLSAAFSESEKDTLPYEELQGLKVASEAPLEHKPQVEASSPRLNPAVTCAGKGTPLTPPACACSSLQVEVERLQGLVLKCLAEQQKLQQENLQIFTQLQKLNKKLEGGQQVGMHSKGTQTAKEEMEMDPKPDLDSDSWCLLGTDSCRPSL
To be noted: at 0.1 µM.

As a reminder, the inhibition is the drop in the measured response relative to a control, in per cent.

Chain of Sphingosine kinase 1 (Homo sapiens) (Q9NYA1 whole entry): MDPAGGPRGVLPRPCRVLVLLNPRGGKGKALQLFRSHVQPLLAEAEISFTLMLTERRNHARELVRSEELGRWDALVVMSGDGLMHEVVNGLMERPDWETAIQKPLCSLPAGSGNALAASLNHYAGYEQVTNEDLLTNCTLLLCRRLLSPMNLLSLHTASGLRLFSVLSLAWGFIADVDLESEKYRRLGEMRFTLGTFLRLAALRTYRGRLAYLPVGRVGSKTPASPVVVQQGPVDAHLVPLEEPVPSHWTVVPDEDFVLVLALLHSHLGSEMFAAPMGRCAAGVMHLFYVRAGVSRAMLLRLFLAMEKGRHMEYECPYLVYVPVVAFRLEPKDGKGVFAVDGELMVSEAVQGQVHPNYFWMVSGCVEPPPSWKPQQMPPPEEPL

With `N#Cc1c(NC(=O)CN2CCOCC2)sc2c1CCCC2`, the inhibition in test [1] is -2.59%; in [2] it was 1.39%; in test [3], -0.6%; in test [4] it was 6.02%; in [5], 10.9%; in test [6], 6.78%. In addition, the inhibition in [7] came out at 6.16%; in test [8] it was 4.25%; in test [9], 5.09%; in test [10] it was 9.02%; in test [11], 92%; in test [12], 2.42%. Also, the inhibition in test [13] was 6.07%; in test [14], 4.61%; in test [15], 4.37%; in test [16], 3.33%; in [17], 5.18%; in [18] it was 2.96%. The inhibition is 3.61% in [19] and 6.26% in [20].

For the origin of these results see ChEMBL document CHEMBL1961873, “Compounds: GSK PKIS; Assays: Nanosyn kinase panel” (2012).
